Sampled rows, rich in hits. Any-hit rate of the full collection: about 3.1%.
BioA inh – M. tuberculosis BioA enzyme inhibitors, primary screen, biochemical, plate reader, single point, HTS | inhibition, % at 9.99 µM | purified M. tuberculosis BioA enzyme | 7,8-diaminopelargonic acid synthase BioA (Mycobacterium tuberculosis) | 360,000 tested, 0.096% active; in the data active = inhibition above about 40%
Mtb FBA inh – Mtb FBA enzyme inhibitors, primary screen, biochemical, fluorescence, strain H37Rv; 360,000 tested, 2.3% active; AID 588726, 2011; purified M. tuberculosis FBA, fluorescence read-out; inhibition, % at 1 µM
Target sequence (P9WQA3 whole entry, looked up): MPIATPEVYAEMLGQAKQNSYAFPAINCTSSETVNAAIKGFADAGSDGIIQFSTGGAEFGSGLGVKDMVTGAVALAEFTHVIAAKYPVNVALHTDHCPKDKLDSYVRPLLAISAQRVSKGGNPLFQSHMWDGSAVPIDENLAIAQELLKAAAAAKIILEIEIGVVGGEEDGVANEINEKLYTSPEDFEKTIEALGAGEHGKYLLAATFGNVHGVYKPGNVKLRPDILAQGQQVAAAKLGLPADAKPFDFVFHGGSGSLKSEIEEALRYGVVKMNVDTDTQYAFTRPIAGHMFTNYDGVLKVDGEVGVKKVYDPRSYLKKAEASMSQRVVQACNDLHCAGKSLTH
SARS 3CLpro inh – SARS-CoV 3CLpro protease inhibitors, primary screen, biochemical, quenched FRET; recombinant SARS-CoV 3CLpro, quenched FRET peptide cleavage; inhibition, % at 6 µM; 290,000 tested, 0.14% active; in the data active = inhibition above about 12%
GDH-TPI counter-1 – GDH-TPI coupling enzyme inhibitors, primary screen, artefact control for M. tuberculosis FBA inhibitor project, biochemical, absorbance, full deck; GDH-TPI coupled enzyme counterscreen, NADH absorbance; inhibition, % at 4.8 µM; 360,000 tested, 1.2% active; AID 588335, 2011; in the data active = inhibition above about 30%
FadD28 FP inh – inhibitors of FadD28 bisubstrate probe binding, primary screen, biochemical, fluorescence polarization, single point; Mycobacterium tuberculosis FadD28 fatty-acid-AMP ligase; inhibition, % at 12.5 µM; 360,000 tested, 0.22% active; in the data active = inhibition above about 8.5%, passing the limit was not always enough
Mtb FBA inh conf – M. tuberculosis aldolase blockers, biochemical, fluorescence, strain H37Rv, confirmation; shares compounds with Mtb FBA inh; purified M. tuberculosis FBA, fluorescence read-out; inhibition, % at 1 µM; 5,600 tested, 78% active
GDH-TPI counter-2 – GDH-TPI coupling enzyme inhibitors, artefact control for M. tuberculosis FBA inhibitor project, biochemical, fluorescence, high throughput; shares compounds with Mtb FBA inh; GDH-TPI coupled enzyme counterscreen; inhibition, % at 1 µM; 5,600 tested, 81% active; in the data active = inhibition above about 10%
Hits are given with their value; i = inactive; nt = no result shown; + = active, no number. Cut-off read from the data, not from the text of the source, unless noted: active = inhibition above about 27%; inactive = the rest.

SMILES | BioA inh | Mtb FBA inh | SARS 3CLpro inh | GDH-TPI counter-1 | FadD28 FP inh | Mtb FBA inh conf | GDH-TPI counter-2
CCOC(=O)c1[nH]c2ccc(OC)cc2c1NC(=O)c1ccc(OC)c(OC)c1 | nt | i | i | i | i | nt | nt
O=C(N/N=C/c1c(O)n(CCc2ccccc2)c(=O)[nH]c1=O)c1ccccc1O | nt | i | i | i | i | nt | nt
CCCCCn1c(N)c(C#N)c2nc3ccccc3nc21 | i | 111 | i | i | i | i | i
Cc1noc(C)c1NC(=O)Nc1ccc2c(c1)C(=O)N([C@@H](C)CO)C[C@@H](C)[C@H](CN(C)S(=O)(=O)c1cn(C)cn1)OCCCC[C@@H](C)O2 | i | nt | nt | nt | nt | nt | nt
CN1C(=O)CSc2ccc(NC(=O)NCc3ccc(F)cc3)cc21 | nt | i | i | i | i | nt | nt
O=C(Oc1cccc2c(OC(=O)N3CCOCC3)cccc12)N1CCOCC1 | i | i | i | i | i | nt | nt
COCC(=O)N(C)c1nnc(-c2ccc([N+](=O)[O-])cc2)s1 | i | i | i | i | i | nt | nt
CN(C)C(CNC(=O)c1cc(-c2ccco2)nc2ccccc12)c1ccccc1 (configuration not stated) | i | 38 | nt | i | i | i | i
COc1ccc(OC)c(/C=C/C(=O)Nc2cccc(S(=O)(=O)N3CCCC3)c2)c1 | nt | 30 | i | i | i | 49 | 43
Cc1ccc(CNC(=O)CN(C(=O)C2(C)CC(=O)N=C3C=CC=CN32)c2ccc(F)cc2)cc1 (configuration not stated) | i | 69.3 | i | i | i | i | i
C#CCOc1ccc2c(C)cc(=O)oc2c1 | i | 40 | i | i | i | 64 | 44
CCCOc1ccccc1-c1nc2c([nH]1)c(=O)[nH]c(=O)n2C | i | 59 | i | i | i | 66 | 44
COCC(=O)N(C)C[C@@H]1Oc2cc(C#CCC3CCCC3)ccc2S(=O)(=O)N([C@@H](C)CO)C[C@@H]1C | i | nt | nt | nt | nt | nt | nt
CCNC(=O)C[C@@H]1CC[C@H]2[C@H](COc3ccc(NC(=O)Nc4cccc(C)c4)cc3C(=O)N2C)O1 | i | nt | nt | nt | nt | nt | nt
CC(C)OCCOc1ccc2oc(-c3ccco3)cc(=O)c2c1 | i | 76.8 | i | i | i | i | i
Cc1cc(OC(C)C(=O)NCc2ccncc2)c2c(C)cc(=O)oc2c1 (configuration not stated) | i | 84 | i | i | i | 169 | 159
c1cc(Nc2ncnc3sc4c(c23)CCC4)ccn1 | i | 60.1 | i | i | i | i | i
C[C@H](CO)N1C[C@H](C)[C@@H](CN(C)C(=O)NC2CCCCC2)OCCCC[C@H](C)Oc2ccc(NC(=O)Nc3ccccc3)cc2C1=O | i | nt | nt | nt | nt | nt | nt
COC(=O)c1nnn(-c2ccc(F)c(Cl)c2)c1C(=O)OC | i | i | i | i | i | nt | nt
CCOc1ccc(NC(=O)c2cc3cc4ccc(OC)cc4nc3o2)cc1 | i | i | i | i | i | nt | nt
CC1(C)Cc2c(c(-c3ccccc3Cl)[nH]c(=O)c2C#N)CO1 | i | i | i | i | i | nt | nt
O=C(CSc1ccc(Cl)cc1)Nc1cccc(-c2nc3ccccc3[nH]2)c1 | nt | 34.9 | i | i | i | + | +
C[C@@H]1CN([C@H](C)CO)C(=O)c2cc(-c3cccc(C#N)c3)cnc2O[C@@H]1CN(C)C(=O)c1cnccn1 | i | nt | nt | nt | nt | nt | nt
Cc1noc(C)c1S(=O)(=O)Nc1ccc2c(c1)C(=O)N([C@H](C)CO)C[C@H](C)[C@H](CN(C)C(=O)NC1CCCCC1)O2 | i | nt | nt | nt | nt | nt | nt
CS(=O)c1ccccc1O (configuration not stated) | i | i | i | i | i | nt | nt
SMILES | BioA inh | Mtb FBA inh | SARS 3CLpro inh | GDH-TPI counter-1 | FadD28 FP inh | Mtb FBA inh conf | GDH-TPI counter-2
CCCCC(=O)Nc1cccc(-c2nc3ncccc3o2)c1 | i | 43 | i | i | i | i | i
O=C(CCN1C(=O)S/C(=C/c2ccccc2)C1=O)Nc1ccc(C(=O)O)c(O)c1 | i | i | i | i | i | nt | nt
COc1ccc(CC(=O)NCC(=O)N/N=C/c2sccc2C)cc1 | i | i | i | i | i | nt | nt
CNC[C@@H]1OCCCC[C@@H](C)Oc2ccc(NS(=O)(=O)c3ccccc3)cc2C(=O)N([C@@H](C)CO)C[C@@H]1C | i | nt | nt | nt | nt | nt | nt
CCCCn1c(=NC(=O)c2cccnc2)c(C(=O)OCC)cc2c(=O)n3ccccc3nc21 | i | 55.5 | i | i | i | 133.7 | 90.8
Cc1[nH]n(S(=O)(=O)c2ccccc2)c(=O)c1N=Nc1cccc(Cl)c1 | i | i | i | i | i | nt | nt
O=C(C[C@H]1CC[C@@H]2[C@H](COC[C@H](O)CN2C(=O)Nc2ccccc2)O1)NC1Cc2ccccc2C1 | i | nt | nt | nt | nt | nt | nt
Cc1ccc(NCc2ccc(Cl)nc2)c(NCc2ccc(Cl)nc2)c1 | nt | 28 | i | i | i | i | i
COc1ccc(/C=N/Nc2nc3ccccc3o2)cc1O | i | i | i | i | i | nt | nt
COc1cccc2c(=O)c(SC(F)(F)C(F)C(F)(F)F)c(C)[nH]c12 (configuration not stated) | i | 34.8 | i | i | i | 113.9 | 99.9
C[C@H](NC(=O)C[C@@H]1CC[C@H](NC(=O)C2CCOCC2)[C@@H](CO)O1)c1ccccc1 | i | nt | nt | nt | nt | nt | nt
COCCN1CN(S(=O)(=O)c2cccc(Cl)c2)c2nc3ccccc3nc21 | i | 29.4 | i | i | i | 53.7 | 30.0
CCc1nnc(NC(=O)CSc2nc(C)c3c(c2C#N)CCCC3)s1 | i | 55.6 | i | i | i | i | i
CC(C)CCNC(=O)c1cc(-c2ccco2)nc2ccccc12 | i | 111 | i | i | i | + | +
CC[C@@]1(O)C(=O)OCc2c1cc1n(c2=O)Cc2cc3ccccc3nc2-1 | nt | nt | i | nt | nt | nt | nt
O=c1ccc2cc3c4c(c2o1)CCCN4CCC3 | i | 54.4 | i | i | i | 62.1 | 59.7
CCO/C(C)=N/n1c2nc3ccccc3nc2c2c(=O)n(CC(C)C)c(C)nc21 | i | 33 | i | i | i | i | i
CC(Oc1ccc2ccc(=O)oc2c1)C(=O)NCCCn1ccnc1 (configuration not stated) | i | i | i | i | i | nt | nt
CCOc1ccc2cc(C(=O)NCc3ccccc3)c(=N)oc2c1 | i | 41 | i | i | nt | 53 | 35
O=C(O)c1cc(-c2c[nH]c3ccccc23)nc2ccc3ccccc3c12 | nt | 44.9 | i | i | i | + | 135.7
CN(C)C(=O)[C@@H]1[C@@H](CO)[C@@H]2Cn3c(ccc(-c4ccccc4)c3=O)[C@@H]2N1Cc1ccccc1 | i | nt | nt | nt | nt | nt | nt
Cc1cc(NC(=O)CCCS(=O)(=O)c2nc(-c3cccs3)cc(C(F)(F)F)n2)no1 | i | 52 | i | 39 | i | 68 | 52
Cn1c(=O)c(=O)n(C)c2cc(S(=O)(=O)CCC(=O)Nc3cccc(C(F)(F)F)c3)ccc21 | i | i | i | i | i | nt | nt

Screens from PubChem.
